PubChem BioAssay AID651815 (National Center for Advancing Translational Sciences (NCATS), 2012)
The whole screen tested about 2,100 compounds, of which about 1,100 (52%) were called active. Not shown: some 29% with an inconclusive outcome. Calls come from the whole dose curve; as a rule, active = well fitted inhibition curve with a large enough effect; inconclusive = small, poorly fitted or top-dose-only effect; inactive = no such curve, though single readings can be large or run the other way. So high a share suggests a set chosen from earlier hits. This is one part of the list.

target: DNA dC->dU-editing enzyme APOBEC-3F (Homo sapiens) (UniProt Q8IUX4); assay: qHTS for inhibitors of Vif-A3F interactions: Cherry picks counterscreen; conditions: HeLa A3F-eYFP/Vif cells, eYFP fluorescence, 24 h; series mostly up to 46.1 µM; note: nearly all actives have a fitted effect of over 65% in size
Method in brief: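 HeLa cells stably expressing A3F-eYFP and Vif, cultured overnight, then treated 24 h at 37 degrees C with compounds at several concentrations; yellow fluorescence (488 nm Ex/500-530 nm Em) imaged on Acumen; MG132 positive control.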
Potency is the fitted concentration of half-maximal effect.

Sequence of DNA dC->dU-editing enzyme APOBEC-3F (Homo sapiens) (Q8IUX4 whole entry, looked up): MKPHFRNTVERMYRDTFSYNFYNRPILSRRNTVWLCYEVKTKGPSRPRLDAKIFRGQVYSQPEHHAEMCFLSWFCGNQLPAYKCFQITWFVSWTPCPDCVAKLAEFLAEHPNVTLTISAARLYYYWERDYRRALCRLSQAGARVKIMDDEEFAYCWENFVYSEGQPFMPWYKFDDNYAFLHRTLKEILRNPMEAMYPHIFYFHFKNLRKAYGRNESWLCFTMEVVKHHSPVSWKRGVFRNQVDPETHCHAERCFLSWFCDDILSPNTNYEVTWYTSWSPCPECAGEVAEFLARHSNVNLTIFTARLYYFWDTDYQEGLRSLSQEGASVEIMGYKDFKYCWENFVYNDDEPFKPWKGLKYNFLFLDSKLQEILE

Row | Compound | Potency
1 | Cc1nc(-c2ccc(Cl)cc2)sc1C(=O)NN | 14 µM (active)
2 | Cc1ccc(NC(=S)N=Nc2c(O)n(C)c3ccc(S(=O)(=O)N4CCOCC4)cc23)cc1 | inactive
3 | CCOc1ccccc1C(=O)Nc1c(C(=O)Nc2ccc(F)cc2)oc2ccccc12 | 0.92 µM (active)
4 | CN(C)c1ccc(C2C=C(c3ccccc3)Nc3nnnn32)cc1 (configuration not stated) | 16.4 µM (active)
5 | N#Cc1c(C(F)(F)F)cc(-c2ccccc2)nc1SCc1nc(N)nc(N2CCOCC2)n1 | 16.4 µM (active)
6 | CN(C)c1ccc(/C=C/c2cc(N(C)C)nc3ccccc23)cc1 | 8.2 µM (active)
7 | CCN(CC)c1ccc2cc(-c3nc4ccccc4n3C)c(=O)oc2c1 | 7.31 µM (active)
8 | O=Cc1s/c(=N\S(=O)(=O)c2ccccc2)n(CCCCl)c1Cl | 5.8 µM (active)
9 | CCOC(=O)c1ccc(NC(=O)CSc2nc(-c3ccc(OC)cc3)cc(C(F)(F)F)c2C#N)cc1 | 23.1 µM (active)
10 | COCCCNC(=S)N/N=C/c1ccc(OC)cc1 | inactive
11 | CC(Nc1oc(-c2ccc(COc3ccccc3)o2)nc1C#N)c1ccccc1 (configuration not stated) | inactive
12 | CCC(=Nc1ccccc1O)C1=C(O)CC(c2ccccc2)CC1=O (configuration not stated) | inactive
13 | O=S(=O)(Nc1nc2ccccc2nc1N1CCN(c2ccccn2)CC1)c1ccc(Cl)cc1 | 16.4 µM (active)
14 | Cn1ccnc1Sc1nc2ccccc2nc1NS(=O)(=O)c1ccccc1 | 16.4 µM (active)
15 | O=C(NC(=S)Nc1ccc(N2CCCCC2)c(Cl)c1)c1ccc2c(c1)OCCO2 | inactive
16 | COc1ccc(NC(=O)/C(C#N)=C/C=C/c2ccco2)cc1 | 6.27 µM (active)
17 | O=[N+]([O-])c1ccc(C2=NN(c3ccccc3)C(c3ccco3)C2)cc1 (configuration not stated) | 1.58 µM (active)
18 | CCn1c(O)c(/C=N/N=C/c2ccc(OC)cc2)c2cc(C3=NNC(=O)CC3)ccc21 | 6.51 µM (active)
19 | C1=Cc2ccccc2/C1=C\c1cc2c3c(c1)CCCN3CCC2 | 16.4 µM (active)
20 | CC(=O)c1cc(NC(=O)c2ccc(Cl)cc2)c(=O)oc1/C=C/N(C)C | 6.27 µM (active)
21 | O=C1c2cccc3c(N4CCCCC4)ccc(c23)C(=O)N1c1ccc(O)cc1 | inactive
22 | COc1cc2c(cc1OC)CN(C(=O)c1cc(=O)c3ccccc3o1)CC2 | 11.2 µM (active)
23 | C=CCSc1nc2ccccc2n1C(=O)/C=C/c1cc(OC)c(OC)c(OC)c1 | 6.27 µM (active)
24 | CN(C)c1ccc(/C=C/c2ccnc3c(N)cccc23)cc1 | 18.4 µM (active)
25 | CCOC(=O)N1CCN(c2c(NCc3ccc(F)cc3)c(=O)c2=O)CC1 | 17.7 µM (active)

Row | Compound | Potency
26 | CSc1nc2ccccc2cc1/C=C(\C#N)c1cccc(C)c1 | 11.2 µM (active)
27 | c1ccc(Nc2nc(-c3ccccn3)cs2)cc1 | inactive
28 | COC(=O)CCS(=O)(=O)c1nc(-c2ccccc2)cc(C(F)(F)F)n1 | 12.5 µM (active)
29 | Cc1c(/C=N\NC(=O)c2cc3ccccc3o2)c2ccccc2n1C | 5.59 µM (active)
30 | CCOc1ccc(C2CC(c3c(O)c4ccccc4oc3=O)=NN2c2ccccc2)cc1OC (configuration not stated) | 14.6 µM (active)
31 | Nc1c(C(=O)Nc2ccc(S(=O)(=O)N3CCCC3)cc2)sc2nc3ccc(OC(F)(F)F)cc3cc12 | 23.1 µM (active)
32 | CCOC(=O)c1csc(NC(=O)c2cc(-c3ccccn3)nc3ccccc23)n1 | inactive
33 | COc1cccc(/C=N/n2c(C3CCCCC3)n[nH]c2=S)c1O | inactive
34 | COc1ccc(N2C(=O)CC(Sc3nc(C)c4c(n3)CCCC4)C2=O)cc1 (configuration not stated) | 15.8 µM (active)
35 | Cc1ccc2nc(-c3ccccn3)c(NC3CCCC3)n2c1 | inactive
36 | CN(Cc1cnn(Cc2ccccc2)c1)C(=O)c1cccc(S(=O)(=O)N2CCOCC2)c1 | 11.2 µM (active)
37 | COc1ccc(-c2cc(-c3nnc(COC(=O)c4ccncc4)o3)c3ccccc3n2)cc1OC | inactive
38 | Cc1ccc(NC2=C(Cl)C(=O)N(C3CCCCC3)C2=O)cc1 | inactive
39 | COc1ccc(OC)c(NS(=O)(=O)c2ccc(Cl)s2)c1 | 11.2 µM (active)
40 | CCOc1ccccc1C1NC(=O)c2ccccc2N1 (configuration not stated) | 3.53 µM (active)
41 | COc1cc(C(=O)Nc2ccc3ccccc3c2)cc(OC)c1OC | 3.14 µM (active)
42 | CCN1C/C(=C\c2cccc([N+](=O)[O-])c2)C(=O)/C(=C/c2cccc([N+](=O)[O-])c2)C1 | 2.5 µM (active)
43 | CC(C)c1ccc(C(=O)NCCCNC(=O)c2cnccn2)cc1 | inactive
44 | Cc1ccc(CNc2nc3ccc(Cl)cc3n3nnnc23)cc1 | 11.6 µM (active)
45 | O=C(C[C@@H]1C/C=C/CC[C@H](Cc2ccc(F)cc2)C(=O)OC[C@@H](Cc2ccccc2)NC1=O)N[C@H](CO)Cc1ccccc1 | 16.4 µM (active)
46 | Cc1ccc(CN(C(=O)c2ccccc2F)c2ccccn2)o1 | inactive
47 | S=C(Nc1cccc2ccccc12)NN1CCCCCC1 | inactive
48 | CCOC(=O)/C=c1/s/c(=C/c2ccc3cc(OC)ccc3c2)c(=O)n1CC(=O)NCC1CCCO1 (configuration not stated) | 18.4 µM (active)
49 | O=C(NCc1ccc2c(c1)OCO2)c1cc([N+](=O)[O-])ccc1N1CCOCC1 | 4.98 µM (active)
50 | COc1ccc(C(C)(O)c2nc(-c3ccccc3OC)cs2)cc1 (configuration not stated) | 12.5 µM (active)

Row | Compound | Potency
51 | CC(=O)/C(N=Nc1cc(C)ccc1O)=C(\C)O | 16.4 µM (active)
52 | Oc1ccc(C=NNC(=S)Nc2ccc(F)cc2)c(O)c1 | inactive
53 | Cc1cc(C)n(-c2nc3c(c(=O)[nH]c(=O)n3C)n2CC(O)COc2ccc(Cl)cc2Cl)n1 (configuration not stated) | 2.23 µM (active)
54 | COc1cc(C2C(C#N)=C(N)Oc3cc(O)ccc32)cc2c1OCO2 (configuration not stated) | 15.8 µM (active)
55 | CN(C)c1ccc(/C=C2\Cc3ccccc3C2=O)cc1 | 2.91 µM (active)
56 | COc1ccc(C(=O)c2sc3nc(C)cc(-c4cccs4)c3c2N)cc1 | 20.6 µM (active)
57 | Cc1cc(N/N=C/c2ccc([N+](=O)[O-])o2)nc2ccccc12 | 20.6 µM (active)
58 | c1cc(SC2CCCCC2)cc(-c2nc3cnccn3c2NC2CCCCC2)c1 | inactive
59 | Nc1ccc(/C=C/c2cc(Cl)nc3ccccc23)cc1 | 23.1 µM (active)
60 | N#Cc1c(-c2ccccc2)c(-c2ccccc2)nn(CC(=O)NNC(=O)Nc2ccccc2)c1=O | 4.44 µM (active)
61 | CCCCCCCNc1ccc(/C=C/c2ccnc3ccccc23)cc1 | 23.1 µM (active)
62 | Cc1ccc(/C=C/c2ccc(N(C)C)cc2)[n+](C)c1 | 15.8 µM (active)
63 | Cc1ccc(C=NNC(=O)c2cc(-c3cccnc3)nc3ccccc23)o1 | 8.86 µM (active)
64 | Cc1noc(C)c1COc1ccc(C(=O)NNC(=O)c2ccccc2)cc1 | 4.98 µM (active)
65 | CCN(CC)C(=O)Cn1c(=O)n(-c2ccccc2)c(=O)c2c3c(sc21)CCC3 | 23.1 µM (active)
66 | Cc1cccc(N2CCN(C(=O)c3ccncc3)CC2)c1C | 9.94 µM (active)
67 | CN(C)c1ccc(/C=C(/C(=O)c2ccc(Cl)cc2Cl)n2cncn2)cc1 | 14 µM (active)
68 | CCN(CC)c1ccc(C=NNc2ccc([N+](=O)[O-])cn2)cc1 | 10.3 µM (active)
69 | COc1cc2c(cc1OC)C(C)N(C(=O)c1cc(C)on1)CC2 (configuration not stated) | 0.994 µM (active)
70 | O=[N+]([O-])c1ccccc1SNc1ccccc1 | inactive
71 | Cc1ccccc1NC(=O)c1sc2nc3c(c(-c4ccco4)c2c1N)CCC3 | inactive
72 | Cc1ccc(/C=C2/CNC/C(=C/c3ccc(C)cc3)C2=O)cc1 | 9.94 µM (active)
73 | CCN(CC)c1nc2cc(OC)ccc2cc1C#N | inactive
74 | O=C(N/N=C/c1ccco1)c1cc(-c2ccncc2)nc2ccccc12 | 6.27 µM (active)
75 | COc1ccc(OC)c(CNc2nc3ccc(C)cc3n3nnnc23)c1 | 8.2 µM (active)

Row | Compound | Potency
76 | Cc1ccc(N=C2NC(=O)/C(=C/c3cn(C)c4ccccc34)S2)cc1C | 15.8 µM (active)
77 | N#CC1=C(N)Oc2cc(N)ccc2C1c1ccc(F)cc1F (configuration not stated) | 20.6 µM (active)
78 | COc1cc(/C=C2/SC(=S)N(CCC(=O)Nc3ccccc3)C2=O)cc(OC)c1OC | 23.1 µM (active)
79 | Cc1nc2c3cc(F)ccc3n(Cc3ccccc3)c2s1 | 6.27 µM (active)
80 | Cc1noc(C)c1COc1cccc(C(=O)OCC(=O)N2CC(=O)Nc3ccccc32)c1 | 6.27 µM (active)
81 | Cc1cc(NC(=O)/C(C#N)=C/c2ccc(-c3ccc(SC(F)F)cc3)o2)n(-c2ccccc2)n1 | 7.31 µM (active)
82 | O=C1/C(=C\c2ccc(O)cc2)SC(=S)N1Cc1ccccc1 | inactive
83 | O=C1CN(C(=O)c2cc(Br)c(Br)s2)c2ccccc2N1 | 6.27 µM (active)
84 | COc1ccc(NC(=O)c2ccc3c(c2)c(C)c(C)n3Cc2ccc(F)cc2)cc1 | 4.61 µM (active)
85 | Cc1ccc(N2C(=O)c3cccc4c(N5CCN(C)CC5)ccc(c34)C2=O)c2cccnc12 | 14 µM (active)
86 | O=C(N/N=C/c1ccsc1)c1cc(-c2cccs2)nc2ccccc12 | 15.8 µM (active)
87 | CC(=O)Nc1cccc(-c2ccnc3c2CC(C(=O)Nc2ccc4c(c2)OCO4)O3)c1 (configuration not stated) | 4.44 µM (active)
88 | CC(=O)N1CCc2c(sc(NC(=O)CSc3ccccc3)c2-c2nc3ccccc3s2)C1 | 16.4 µM (active)
89 | Cc1cccc(-c2noc(-c3ccc(NCc4ccco4)c([N+](=O)[O-])c3)n2)c1 | 14.6 µM (active)
90 | O=C(Cn1ncc(Cl)c(Cl)c1=O)Nc1ccc2c(c1)OCO2 | 15.8 µM (active)
91 | C/C(=N\NC(=O)C(C)n1nc(C)c([N+](=O)[O-])c1C)c1ccccc1O (configuration not stated) | inactive
92 | CC(C)n1cc(/C=C/c2cc[n+](C)cc2)c2ccccc21 | 0.0559 µM (active)
93 | O=C(COC(=O)C12CC3CC(CC(Cl)(C3)C1)C2)N1CCCCC1 | inactive
94 | CC(=O)N/N=C/c1cc(C(C)C)cc(/C=N/NC(C)=O)c1O | inactive
95 | COc1ccccc1CNC(=O)c1ccc(Nc2nc3ccccc3n3nnnc23)cc1 | 23.1 µM (active)
96 | COc1cc(C2c3cc4c(cc3C(OC3OC5COC(c6cccs6)OC5C(O)C3O)C3COC(=O)C23)OCO4)cc(OC)c1O (configuration not stated) | 11.2 µM (active)
97 | COc1ccc(NC(=O)C2(C)Cc3c(-c4cccc(NC(C)=O)c4)ccnc3O2)cc1 (configuration not stated) | 2.8 µM (active)
